According to PubChem BioAssay (NCATS):
Results filed as inconclusive are left out. Active and inactive are the calls of the source. The call rests on the fitted dose curve; in most records, active means well fitted inhibition curve with a large enough effect; inconclusive means small, poorly fitted or top-dose-only effect; inactive means flat fitted curve, though single readings scatter.

system: HaCat; assay: Cytotoxic Profiling of Annotated Libraries Using Quantitative High-Throughput Screening (AID 1296008); settings: Five cell lines viability, CellTiter-Glo ATP luminescence, 48-72 h; max response: stronger effect = lower value; further: nearly all actives have a fitted effect of over 60% in size
In short: (§1)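 Cytotoxicity was measured as CellTiter-Glo ATP luminescence, read after 10 min at room temperature. Compound treatment of the cells lasted 48 or 72 hr at 37 degrees Celsius in a qHTS format.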
On the % scale 0 is the no-effect control and ±100 the full control effect; potency means the concentration at half of the fitted maximal effect.

Row | Compound | max response | Potency | outcome
1 | CC(=O)OC1C(OC(=O)c2ccccc2)C2C(C)(C)CC(=O)CC2(C)C23CCC(C)(C2)C(O)CC13 (stereo not given) | 1.97% (inactive) | – | –
2 | C=C[C@]1(C)C=C2CCC3C(C)(CCC[C@@]3(C)C(=O)O)C2CC1 (stereo not given in full) | -0.617% (inactive) | – | –
3 | Cc1cc(OCc2nnc(SC3CCCC3)n2-c2cccnc2)ccc1-c1ccc(S(C)(=O)=O)cc1 | – | 4.61 µM (active) | –
4 | CC(C)(O)/C=C/CC(C)(O)C1C(O)CC2(C)C3CCC4C(C)(C)C(=O)CCC4(C)C3CCC12C (stereo not given) | -10.7% (inactive) | – | –
5 | CC(=O)O[C@@H]1c2c3c(cc(O)c2C(=O)O[C@@H]1C)O[C@@]1(C)[C@@H](O)C[C@H]2C(C)(C)C(=O)C=C[C@]2(C)[C@@H]1C3 | 3.68% (inactive) | – | –
6 | Cc1cc(OCc2nc(-c3ccccc3Cl)cs2)ccc1OCC(=O)O | – | – | inactive
7 | Cc1ccc(-c2ccc3ncc4c(c3n2)n(C2CCN(C(=O)[C@H](C)O)CC2)c(=O)n4C)cn1 | – | 1.46 µM (active) | –
8 | O=C(O)COCCN1CCN([C@H](c2ccccc2)c2ccc(Cl)cc2)CC1 | -30.6% (inactive) | – | –
9 | C=C1CCC2C(C)(C(=O)O)CCCC2(C)C1CC/C(=C\CO)CO (stereo not given) | -8.15% (inactive) | – | –
10 | COc1ccc2cc(C(C)C(=O)Oc3ccc(C(N)=S)cc3)ccc2c1 (stereo not given) | 2.17% (inactive) | – | –
11 | CN(C)C1CCN(C(=O)c2ccc(NC(=O)Nc3ccc(-c4nc(N5CCOCC5)nc(N5CCOCC5)n4)cc3)cc2)CC1 | – | 0.116 µM (active) | –
12 | CC1(C)CC2C(C1)C(C)(O)C13CC1(COC3=O)C2O (stereo not given) | -11.6% (inactive) | – | –
13 | O=C1Nc2ccccc2C(O)(c2ccccc2)C1O (stereo not given) | -18.6% (inactive) | – | –
14 | CC(C)(C)c1ccc(S(=O)(=O)Nc2ccc(Cl)cc2C(=O)c2cc[n+]([O-])cc2)cc1 | -10.2% (inactive) | – | –
15 | C=C1CCCC2(C)CC3(OC)OC(=O)C(C)=C3CC12 (stereo not given) | 2.5% (inactive) | – | –
16 | C[C@@H]1C(=O)O[C@H]2[C@H](O)C34[C@H]5C[C@@H](C(C)(C)C)C36[C@@H](OC(=O)[C@@H]6O)O[C@@]4(C(=O)O5)[C@@]12O (stereo not given in full) | -29.1% (inactive) | – | –
17 | CC1=CC(=O)CC(C)(C)[C@@]1(O)CC[C@@H](C)O[C@@H]1O[C@H](CO)[C@@H](O)[C@H](O)[C@H]1O | -28.9% (inactive) | – | –
18 | Cc1cccc(S(=O)(=O)N2CCC[C@@H]2CCN2CCC(C)CC2)c1 | -28.1% (inactive) | – | –
19 | O=[N+]([O-])c1cn2c(n1)OCC(OCc1ccc(OC(F)(F)F)cc1)C2 (stereo not given) | -6.12% (inactive) | – | –
20 | O=C(O)Cc1ccc2oc(-c3ccc(NC(=O)/C=C/c4ccc(Br)cc4)c(F)c3)nc2c1 | 2.81% (inactive) | – | –
21 | Cc1cc(O)cc(O[C@@H]2O[C@H](CO)[C@@H](O)[C@H](O)[C@H]2O)c1 | -10.5% (inactive) | – | –

system: KB-3-1; assay: as above; settings: Five cell lines viability, CellTiter-Glo ATP luminescence, 48-72 h; max response: stronger effect = lower value
In short: as §1

Row | Compound | max response | Potency | outcome
22 | O=C(O)C1CN(Cc2ccc(-c3nc4cc(Cc5ccccc5F)ccc4s3)c(F)c2)C1 | -5.18% (inactive) | – | –
23 | CC[C@]12C=CCN3CC[C@@]4(c5cc([C@@]6(C(=O)OC)C[C@H]7C[C@@H](C(C)(F)F)CN(Cc8c6[nH]c6ccccc86)C7)c(OC)cc5N(C)[C@H]4[C@@](O)(C(=O)OC)[C@@H]1OC(C)=O)[C@@H]32 | – | 137 nM (active) | –
24 | COc1nc2sc(C(=O)NC3CC3)c(N)c2c(C)c1Cl | – | – | inactive
25 | COC1CC(O[C@H]2CC[C@@]3(C)C(CCC4C3[C@H](OC(C)=O)[C@@H](OC(=O)/C=C/c3ccccc3)[C@]3(C)C(C(C)=O)CC[C@]43O)C2)OC(C)C1OC1CC(OC)C(OC2CC(OC)C(OC3OC(C)C(OC4OC(CO)C(O)C(O)C4O)C(OC)C3O)C(C)O2)C(C)O1 (stereo not given in full) | -0.895% (inactive) | – | –
26 | CC(C)=CCC/C(C)=C/CO[C@@H]1O[C@H](CO)[C@@H](OC(=O)/C=C/c2ccc(O)cc2)[C@H](O[C@@H]2O[C@@H](C)[C@H](O)[C@@H](O)[C@H]2O)[C@H]1O | – | – | inactive
27 | COc1cc(/C=C/C(=O)O[C@H]2[C@H](O)[C@@H](CO)O[C@@]2(CO)O[C@H]2O[C@H](CO)[C@@H](O)[C@H](O)[C@H]2O)ccc1O | 1.78% (inactive) | – | –
28 | CC1CCC2(C(=O)O)CCC3(C)C(=CCC4C5(C)CCC(O)C(C)(CO)C5CCC43C)C2C1(C)O (stereo not given) | -0.678% (inactive) | – | –
29 | C=C1C[C@]23C[C@H]1CC[C@H]2[C@]1(C)CCC[C@@](C)(C(=O)O)[C@H]1[C@@H]3C(=O)O | 0.882% (inactive) | – | –
30 | OCC(CO[C@@H]1O[C@H](CO)[C@@H](O)[C@H](O)[C@H]1O)c1ccc2c(c1)OCO2 (stereo not given in full) | -7.72% (inactive) | – | –
31 | C/C=C/C=C/C(=O)N1CC[C@]23c4ccccc4N[C@H]4N(C)c5cccc6c5[C@@]42CCN([C@H]6C2OC2(C)C)[C@H]13 (stereo not given in full) | 9.01% (inactive) | – | –
32 | CC1OC(OC2C(C)OC(OC3C(OC(=O)C45CCC(C)(C)CC4C4=CCC6C7(C)CCC(OC8OC(C(=O)O)C(O)C(O)C8OC8OC(CO)C(O)C(OC9OC(C)C(O)C(O)C9O)C8O)C(C)(CO)C7CCC6(C)C4(C)CC5)OC(CO)C(O)C3O)C(O)C2O)C(O)C(O)C1O (stereo not given) | – | – | inactive
33 | CC(C)=CC/C=C(\C)[C@H]1CC[C@]2(C)[C@@H]1[C@H](O)C[C@@H]1[C@@]3(C)CC[C@H](O)C(C)(C)[C@@H]3[C@@H](O[C@@H]3O[C@H](CO)[C@@H](O)[C@H](O)[C@H]3O)C[C@]12C | – | – | inactive
34 | CC(C)=CCC(O)/C(C)=C/CO[C@@H]1O[C@H](CO)[C@@H](O)[C@H](O)[C@H]1O (stereo not given in full) | – | – | inactive
35 | OC/C=C/c1ccc(O[C@@H]2O[C@H](CO)[C@@H](O)[C@H](O)[C@H]2O)cc1 | 3.13% (inactive) | – | –
36 | CC1(C)CC[C@]2(CO[C@@H]3O[C@H](CO)[C@@H](O)[C@H](O)[C@H]3O)[C@@H](O)C[C@]3(C)C(=CCC4[C@@]5(C)CC[C@H](O[C@@H]6O[C@H](CO[C@@H]7O[C@H](CO[C@@H]8OC[C@@H](O)[C@H](O)[C@H]8O)[C@@H](O)[C@H](O)[C@H]7O)[C@@H](O)[C@H](O)[C@H]6O)C(C)(C)C5CC[C@]43C)[C@@H]2C1 (stereo not given in full) | -2.27% (inactive) | – | –
37 | CN[C@@H]1[C@H](O[C@H]2[C@H](O[C@@H]3[C@@H](O)[C@H](O)[C@@H](N=C(N)N)[C@H](O)[C@H]3N=C(N)N)O[C@@H](C)[C@]2(O)C=O)O[C@@H](CO)[C@H](O)[C@H]1O | – | – | inactive
38 | CC(C)C1=CC2C(CC[C@]2(C)O)[C@](C)(O)CC1 (stereo not given in full) | – | – | inactive
39 | C[C@@H]1O[C@@H](O[C@H]2[C@H](O)[C@@H](C(=O)O)O[C@@H](O[C@H]3CC[C@@]4(C)C(CC[C@]5(C)C4CC=C4C6CC(C)(C)CC[C@]6(C(=O)O)CC[C@]45C)C3(C)C)[C@@H]2O[C@@H]2OC[C@@H](O)[C@H](O)[C@H]2O)[C@H](O)[C@H](O)[C@H]1O (stereo not given in full) | 9.7% (inactive) | – | –
40 | CC(=O)OC1C(OC(=O)c2ccccc2)C2C(C)(C)CC(=O)CC2(C)C23CCC(C)(C2)C(O)CC13 (stereo not given) | -13.9% (inactive) | – | –
41 | C=C[C@]1(C)C=C2CCC3C(C)(CCC[C@@]3(C)C(=O)O)C2CC1 (stereo not given in full) | 8.11% (inactive) | – | –

Row | Compound | max response | Potency | outcome
42 | Cc1cc(OCc2nnc(SC3CCCC3)n2-c2cccnc2)ccc1-c1ccc(S(C)(=O)=O)cc1 | – | 1460 nM (active) | –
43 | CC(C)(O)/C=C/CC(C)(O)C1C(O)CC2(C)C3CCC4C(C)(C)C(=O)CCC4(C)C3CCC12C (stereo not given) | – | – | inactive
44 | CC(=O)O[C@@H]1c2c3c(cc(O)c2C(=O)O[C@@H]1C)O[C@@]1(C)[C@@H](O)C[C@H]2C(C)(C)C(=O)C=C[C@]2(C)[C@@H]1C3 | – | – | inactive
45 | Cc1cc(OCc2nc(-c3ccccc3Cl)cs2)ccc1OCC(=O)O | – | – | inactive
46 | Cc1ccc(-c2ccc3ncc4c(c3n2)n(C2CCN(C(=O)[C@H](C)O)CC2)c(=O)n4C)cn1 | – | 116 nM (active) | –
47 | O=C(O)COCCN1CCN([C@H](c2ccccc2)c2ccc(Cl)cc2)CC1 | 0.104% (inactive) | – | –
48 | C=C1CCC2C(C)(C(=O)O)CCCC2(C)C1CC/C(=C\CO)CO (stereo not given) | 8.33% (inactive) | – | –
49 | COc1ccc2cc(C(C)C(=O)Oc3ccc(C(N)=S)cc3)ccc2c1 (stereo not given) | 7.25% (inactive) | – | –
50 | CN(C)C1CCN(C(=O)c2ccc(NC(=O)Nc3ccc(-c4nc(N5CCOCC5)nc(N5CCOCC5)n4)cc3)cc2)CC1 | – | 58 nM (active) | –
51 | CC1(C)CC2C(C1)C(C)(O)C13CC1(COC3=O)C2O (stereo not given) | -11% (inactive) | – | –
52 | O=C1Nc2ccccc2C(O)(c2ccccc2)C1O (stereo not given) | 2.02% (inactive) | – | –
53 | CC(C)(C)c1ccc(S(=O)(=O)Nc2ccc(Cl)cc2C(=O)c2cc[n+]([O-])cc2)cc1 | – | – | inactive
54 | C=C1CCCC2(C)CC3(OC)OC(=O)C(C)=C3CC12 (stereo not given) | -2.16% (inactive) | – | –
55 | C[C@@H]1C(=O)O[C@H]2[C@H](O)C34[C@H]5C[C@@H](C(C)(C)C)C36[C@@H](OC(=O)[C@@H]6O)O[C@@]4(C(=O)O5)[C@@]12O (stereo not given in full) | -3.61% (inactive) | – | –
56 | CC1=CC(=O)CC(C)(C)[C@@]1(O)CC[C@@H](C)O[C@@H]1O[C@H](CO)[C@@H](O)[C@H](O)[C@H]1O | 1.23% (inactive) | – | –
57 | Cc1cccc(S(=O)(=O)N2CCC[C@@H]2CCN2CCC(C)CC2)c1 | -9.32% (inactive) | – | –
58 | O=[N+]([O-])c1cn2c(n1)OCC(OCc1ccc(OC(F)(F)F)cc1)C2 (stereo not given) | -10.4% (inactive) | – | –
59 | O=C(O)Cc1ccc2oc(-c3ccc(NC(=O)/C=C/c4ccc(Br)cc4)c(F)c3)nc2c1 | 0.378% (inactive) | – | –
60 | Cc1cc(O)cc(O[C@@H]2O[C@H](CO)[C@@H](O)[C@H](O)[C@H]2O)c1 | 4.47% (inactive) | – | –
